The values below come from PubChem BioAssay (Tox21).

In test [1] the target is Progesterone receptor (Homo sapiens) (UniProt P06401). The test can be described thus: qHTS assay to identify small molecule agonists of the progesterone receptor (PR) signaling pathway (AID 1346784; calls by dose curve; note: nearly all actives have a fitted effect of over 30% in size). In short, it runs like this:
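Seed PR-UAS-bla HEK 293T cells (2% charcoal-stripped FBS), incubate 6 hr at 37C; add compounds in DMSO, 16 hr at 37C; add LiveBLAzer B/G substrate, 2 hr RT; read fluorescence intensity.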

Test [2] is described as follows: qHTS assay to identify small molecule antagonists of the TGF-beta/Smad signaling pathway - cell viability counter screen (AID 1346824). Note: nearly all actives have a fitted effect of over 50% in size. In short, it runs like this: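 SBE-bla HEK 293T cells were plated overnight at 37 C, then given compounds in DMSO plus TGF-beta1 (added as 0.25 ng/mL solution) for 5 hr. After the bla read, CellTiter-Glo was added to the same wells and luminescence read after 30 min at room temperature.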

Test [3] is described as follows: qHTS assay to identify small molecule agonists of the TGF-beta/Smad signaling pathway (AID 1346859; active = well fitted activation curve with a large enough effect in the signal ratio in the repeat runs, not every such curve was filed as active; the % refers to the signal ratio; note: series mostly up to about 77 µM). In a few lines: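 Beta-lactamase reporter activity downstream of Smad binding elements was measured in stably transfected HEK 293T cells; compounds were incubated for 5 hr, substrate for 2 hr at room temperature.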
In general terms: In qHTS, concentration-response curves come from the screen itself.

Test [4] addresses Thyrotropin-releasing hormone receptor (Homo sapiens) (UniProt P34981). The test can be described thus: qHTS assay to identify small molecule antagonists of the thyrotropin-releasing hormone receptor (TRHR) signaling pathway (AID 1346877; active = well fitted inhibition curve with a large enough effect in the repeat runs, not every such curve was filed as active; note: series mostly up to about 51 µM). In short, it runs like this: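 TRHR-expressing HEK293 cells were seeded, cultured 18 h at 37 °C, then loaded with calcium dye for 2 h. Compounds were pre-incubated 5 min at room temperature before 1 nM TRH (final) was added, and kinetic fluorescence was recorded for 3 min.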

The target is the same in test [5]. Description: qHTS assay to identify small molecule agonists of the thyrotropin-releasing hormone receptor (TRHR) signaling pathway (AID 1346891; calls by dose curve; note: series mostly up to about 58 µM). In short, it runs like this:
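Overnight-plated (18 h, 37 °C, 5% CO2) TRHR-Hek293 cells; 2 h calcium dye at 37 °C; compound in DMSO; 3-min kinetic fluorescence read.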

Test [6] is described as follows: Human pregnane X receptor (PXR) small molecule agonists, qHTS cell viability counter screen (AID 1346977). Note: nearly all actives have a fitted effect of over 50% in size. Note: potency is the fitted concentration of half-maximal effect. In short, it runs like this:
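After a 5hr pre-incubation, PXR-Luc HepG2 cells received compounds plus positive control in DMSO and were kept 24hr at 37C. Cell viability was quantified by fluorescence from CellTiter-Fluor added for the final hour.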

A short description of test [7]: Caspase-3/7 induction in HepG2 cells by small molecules, qHTS assay (AID 1346978). Note: nearly all actives have a fitted effect of over 15% in size. In short, it runs like this:
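Wild-type HepG2 cells (2,000/well) were settled 5 h at 37 C, 5% CO2, then exposed to compounds in DMSO for 17 h. Caspase-3/7 activity was read by luminescence 30 min after adding Caspase-Glo 3/7 reagent at room temperature.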

Test [8] in a line: Caspase-3/7 induction in CHO-K1 cells by small molecules, qHTS cell viability counter screen (AID 1346979). Note: nearly all actives have a fitted effect of over 35% in size. Note: potency is the fitted concentration of half-maximal effect. In a few lines: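 Multiplexed with Caspase-Glo 3/7 in CHO-K1 cells, this counter screen added CellTiter-Fluor after 16hr of compound exposure and recorded fluorescence 1hr later.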
Test [9] is described as follows: Caspase-3/7 induction in CHO-K1 cells by small molecules, qHTS assay (AID 1346980). Note: nearly all actives have a fitted effect of over 15% in size. In a few lines: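 Wild-type cells were seeded at 1,500 per well and settled 5 hr at 37 C, 5% CO2, then exposed to DMSO-dissolved compounds for 17 hr. Caspase-Glo 3/7 reagent was added, and luminescence was read after 30min at room temperature.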
The nature of test [10]: Caspase-3/7 induction in HepG2 cells by small molecules, qHTS cell viability counter screen (AID 1346981). Note: series mostly up to about 92 µM; nearly all actives have a fitted effect of over 30% in size. In a few lines: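 Wild-type HepG2 cells (2,000/well) were allowed to settle for 5 hr at 37 C, 5% CO2, then dosed with compounds in DMSO by pin transfer. After 16 hr at 37 C, CellTiter-Fluor was added and fluorescence read 1 hr later.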
Test [11] deals with Nuclear receptor subfamily 1 group I member 2 (Homo sapiens) (UniProt O75469). The test can be described thus: Human pregnane X receptor (PXR) small molecule agonists, qHTS assay (AID 1346982). Note: nearly all actives have a fitted effect of over 35% in size. Note: potency is the fitted concentration of half-maximal effect. In short, it runs like this: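 PXR-Luc HepG2 cells (CYP3A4 promoter-driven luciferase) were seeded in medium with 5% charcoal-stripped FBS, left 5 hr at 37 C, then exposed to compounds in DMSO for 24 hr. Luminescence was read after ONE-Glo addition.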

Test [12] concerns the target Acetylcholinesterase (Homo sapiens) (UniProt P22303). Description: Acetylcholinesterase (AChE) small molecule antagonists: colormetric cell-based qHTS assay (AID 1347395; calls by dose curve; note: nearly all actives have a fitted effect of over 30% in size). In short, it runs like this: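 In this cell-based qHTS, attached SH-SY5Y cells were treated with test chemicals for 30 min, after which acetylthiocholine hydrolysis was followed by DTNB colour development over 90 min at 37 C.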

The target is the same in test [13]. The test can be described thus: Acetylcholinesterase (AChE) small molecule antagonists: enzyme-based qHTS assay (AID 1347397; calls by dose curve; note: nearly all actives have a fitted effect of over 55% in size). To be noted: Potency: AChE enzyme activity inhibition. In a few lines:
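Recombinant human AChE, dispensed at 50 mU/mL, was preincubated with Tox21 10K compounds or DMSO vehicle for 30 min at room temperature. DTNB plus acetylthiocholine was then added, and thiocholine was measured colorimetrically after a further 10 min.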

Test [14] in a line: qHTS assay to identify small molecule agonists of the TGF-beta/Smad signaling pathway - cell viability counter screen (AID 1346829). Note: top concentration of the series differs between compounds; nearly all actives have a fitted effect of over 45% in size. In short, it runs like this: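 Same-well cytotoxicity: CellTiter-Glo added after the 2 hr room-temperature beta-lactamase substrate step, luminescence measured 30 min later; cells had 5 hr of compound at 37 C.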
For test [15], the target named is Nuclear receptor subfamily 1 group I member 2 (Rattus norvegicus) (UniProt Q9R1A7). The test can be described thus: Rat pregnane X receptor (rPXR) activation by small molecules, qHTS assay (AID 1346983). Note: nearly all actives have a fitted effect of over 20% in size. To be noted: rPXR luciferase reporter cells, One-Glo luminescence, 24 h; max activation: hits give high values. In a few lines: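 Cell-based rPXR luciferase reporter assay, 2,000 cells per well, rested 5hr at 37 C before compound addition in DMSO, then 24 hr at 37 C. One-Glo reagent was added and luminescence read after 30 min at room temperature.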

Test [16] concerns the target Nuclear receptor subfamily 1 group I member 2 (Homo sapiens) (UniProt O75469). The test can be described thus: CYP3A4 induction through human pregnane X receptor (PXR) by small molecules, qHTS assay (AID 1346984). Note: nearly all actives have a fitted effect of over 40% in size. In a few lines: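 DPX-2 cells (HepG2 co-transfected with PXR and CYP3A4 promoter-luciferase) treated with compounds 24 h at 37C; luciferin-IPA CYP3A4 substrate 3uM final added for 3 h, then One-Glo; luminescence read. qHTS format.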

Test [17] shares this target. Description: Human pregnane X receptor (PXR) activation by small molecules, qHTS assay (AID 1346985). Note: nearly all actives have a fitted effect of over 40% in size. In short, it runs like this:
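DPX-2 cells (HepG2 co-transfected with a PXR response element and a CYP3A4-promoter luciferase construct) were seeded at 2,000 per well, rested 5 hr at 37C, then exposed to DMSO-dissolved compounds for 24 hr. Activation was read as luciferase luminescence.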

Test [18] is described as follows: qHTS assay to identify small molecule antagonists of the progesterone receptor (PR) signaling pathway - cell viability counter screen (AID 1346798). Note: series mostly up to about 92 µM; nearly all actives have a fitted effect of over 50% in size. In a few lines:
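Measures cytotoxicity in parallel with the PR antagonist reporter read: HEK293T PR-UAS-bla cells get compound and R5020 for 16 hr, and remaining viable cells are quantified by CellTiter-Glo luminescence.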

Test [19] is described as follows: qHTS assay to identify small molecule agonists of the progesterone receptor (PR) signaling pathway - cell viability counter screen (AID 1346799; calls by dose curve; note: nearly all actives have a fitted effect of over 45% in size). In short, it runs like this:
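Using the same plates as the PR reporter screen, HEK293T PR-UAS-bla cells received compounds for 16 hr at 37C and were then lysed with CellTiter-Glo; luminescence was read 30 min later at room temperature.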

The structures appear in SMILES notation. A number with no mark means an inactive call. Inconclusive results are not listed. Active and inactive are the calls of the source. Unless noted, calls come from the whole dose curve; as a rule, active = well fitted curve in the direction sought with a large enough effect in the repeat runs; inconclusive = weak or mixed curves; inactive = no such curve, though single readings can be large; an effect the other way counts as inactive or inconclusive.
% is set by controls: 0 for no effect and ±100 for the full control effect.

Sequence of Thyrotropin-releasing hormone receptor (Homo sapiens) (P34981 whole entry, looked up): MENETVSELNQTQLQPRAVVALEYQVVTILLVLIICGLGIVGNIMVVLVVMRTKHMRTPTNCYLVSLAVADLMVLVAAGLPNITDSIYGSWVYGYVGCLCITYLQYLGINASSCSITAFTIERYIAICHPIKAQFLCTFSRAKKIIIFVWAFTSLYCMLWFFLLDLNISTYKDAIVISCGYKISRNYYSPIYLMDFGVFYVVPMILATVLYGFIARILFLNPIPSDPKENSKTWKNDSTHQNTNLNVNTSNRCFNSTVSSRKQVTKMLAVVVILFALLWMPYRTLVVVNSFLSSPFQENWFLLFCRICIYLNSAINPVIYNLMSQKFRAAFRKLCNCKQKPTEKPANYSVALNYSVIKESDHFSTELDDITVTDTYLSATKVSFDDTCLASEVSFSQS
Sequence of Acetylcholinesterase (Homo sapiens) (P22303 whole entry, looked up): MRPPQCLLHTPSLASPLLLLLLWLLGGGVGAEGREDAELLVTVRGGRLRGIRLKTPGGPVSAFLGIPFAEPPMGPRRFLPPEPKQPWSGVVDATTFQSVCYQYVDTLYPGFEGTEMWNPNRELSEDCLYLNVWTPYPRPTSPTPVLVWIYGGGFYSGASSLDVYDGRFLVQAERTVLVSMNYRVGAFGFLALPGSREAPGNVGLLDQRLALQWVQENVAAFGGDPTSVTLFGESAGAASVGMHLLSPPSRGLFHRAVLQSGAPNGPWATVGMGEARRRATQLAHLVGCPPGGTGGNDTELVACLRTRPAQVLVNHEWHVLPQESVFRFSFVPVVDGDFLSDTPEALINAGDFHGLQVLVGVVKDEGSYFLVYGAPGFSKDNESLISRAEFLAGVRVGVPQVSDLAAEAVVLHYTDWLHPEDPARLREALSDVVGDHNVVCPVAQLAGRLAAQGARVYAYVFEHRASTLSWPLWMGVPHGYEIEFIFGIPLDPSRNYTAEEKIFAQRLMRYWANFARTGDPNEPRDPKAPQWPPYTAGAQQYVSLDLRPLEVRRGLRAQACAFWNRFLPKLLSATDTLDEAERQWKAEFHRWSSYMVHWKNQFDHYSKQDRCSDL
Sequence of Nuclear receptor subfamily 1 group I member 2 (Homo sapiens) (O75469 whole entry, looked up): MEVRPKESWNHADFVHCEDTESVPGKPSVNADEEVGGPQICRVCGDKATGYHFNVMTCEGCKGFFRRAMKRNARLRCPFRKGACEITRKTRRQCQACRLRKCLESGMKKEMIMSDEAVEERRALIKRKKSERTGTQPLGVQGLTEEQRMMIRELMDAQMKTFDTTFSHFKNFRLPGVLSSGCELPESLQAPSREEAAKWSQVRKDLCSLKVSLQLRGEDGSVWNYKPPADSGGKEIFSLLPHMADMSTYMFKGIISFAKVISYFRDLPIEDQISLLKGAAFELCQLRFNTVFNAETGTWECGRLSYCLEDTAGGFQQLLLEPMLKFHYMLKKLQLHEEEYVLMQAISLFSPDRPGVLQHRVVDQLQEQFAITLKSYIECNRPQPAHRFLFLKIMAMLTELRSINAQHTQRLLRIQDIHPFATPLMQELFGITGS
Sequence of Progesterone receptor (Homo sapiens) (P06401 whole entry, looked up): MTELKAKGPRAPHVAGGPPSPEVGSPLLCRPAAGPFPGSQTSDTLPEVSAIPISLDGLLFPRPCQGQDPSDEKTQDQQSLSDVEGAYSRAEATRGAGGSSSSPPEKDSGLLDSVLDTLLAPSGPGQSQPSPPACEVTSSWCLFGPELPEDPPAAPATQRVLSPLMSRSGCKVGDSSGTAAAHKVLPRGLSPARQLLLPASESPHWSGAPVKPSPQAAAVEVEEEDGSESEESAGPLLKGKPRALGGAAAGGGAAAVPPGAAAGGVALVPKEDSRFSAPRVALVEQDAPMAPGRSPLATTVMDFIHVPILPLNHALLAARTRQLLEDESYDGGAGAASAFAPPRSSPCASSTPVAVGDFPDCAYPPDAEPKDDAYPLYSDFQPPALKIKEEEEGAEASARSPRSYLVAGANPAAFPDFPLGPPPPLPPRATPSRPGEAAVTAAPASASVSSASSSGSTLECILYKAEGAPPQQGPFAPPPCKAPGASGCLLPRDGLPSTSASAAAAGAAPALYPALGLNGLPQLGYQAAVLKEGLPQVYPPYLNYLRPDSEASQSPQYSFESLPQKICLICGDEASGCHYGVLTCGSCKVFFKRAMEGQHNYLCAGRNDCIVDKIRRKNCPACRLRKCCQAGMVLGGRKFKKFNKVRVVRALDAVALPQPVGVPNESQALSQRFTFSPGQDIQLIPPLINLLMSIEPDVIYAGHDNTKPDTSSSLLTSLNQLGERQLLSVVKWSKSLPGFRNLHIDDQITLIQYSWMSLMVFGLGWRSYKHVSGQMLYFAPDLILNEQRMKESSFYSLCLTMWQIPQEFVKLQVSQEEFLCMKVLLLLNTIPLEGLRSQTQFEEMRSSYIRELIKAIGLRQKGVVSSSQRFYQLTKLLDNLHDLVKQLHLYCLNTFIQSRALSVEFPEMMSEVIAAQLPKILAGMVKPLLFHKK
Sequence of Nuclear receptor subfamily 1 group I member 2 (Rattus norvegicus) (Q9R1A7 whole entry, looked up): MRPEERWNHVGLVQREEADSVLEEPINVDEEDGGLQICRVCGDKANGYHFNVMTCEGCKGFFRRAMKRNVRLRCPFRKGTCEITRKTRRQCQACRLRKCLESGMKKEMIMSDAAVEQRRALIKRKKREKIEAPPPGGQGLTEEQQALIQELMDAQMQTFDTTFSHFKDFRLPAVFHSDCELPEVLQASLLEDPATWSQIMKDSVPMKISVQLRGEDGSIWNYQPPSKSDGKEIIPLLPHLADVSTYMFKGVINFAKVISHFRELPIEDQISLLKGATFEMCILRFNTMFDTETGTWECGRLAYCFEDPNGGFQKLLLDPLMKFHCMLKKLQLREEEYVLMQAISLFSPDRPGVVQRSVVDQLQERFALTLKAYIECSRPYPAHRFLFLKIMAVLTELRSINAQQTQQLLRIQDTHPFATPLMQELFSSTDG

For `CC(CC(C#N)(c1ccccc1)c1ccccc1)N(C)C` (stereo not given), the Potency entry in test [1], in test [2], in test [7], in test [8], in test [9] and in test [10] was “inactive” in each case. Moreover, the Potency entry in test [11], in test [12] and in [13] was “inactive” throughout. Also, the molecule was called inactive in [3], in [4] and in test [5]. Also, in test [6], the Potency was 48.3 µM (active).

For the molecule `O=C(CCCN1CCC(n2c(=O)[nH]c3ccccc32)CC1)c1ccc(F)cc1`, the Potency result in [1], in test [7], in test [8], in test [9], in test [10] and in [16] was “inactive” throughout. Besides, the Potency result in test [17], in test [12] and in test [13] was “inactive” throughout. Moreover, the outcome in [14] and in [3] was inactive. Also, in test [11], the Potency is 13.3 µM (active). Further, in test [15], the max activation is -1.58%.

On to `CCCCCCBr`, for which the Potency result in test [18], in test [19], in test [2], in test [6], in test [7] and in [8] was “inactive” throughout. Also, the Potency entry in test [9] and in test [10] was “inactive” each time. Further, the molecule was classed as inactive in test [14] and in test [3].

For the molecule `c1cc[c]([Hg][c]2ccccc2)cc1`, the Potency entry in test [1], in [18], in test [7], in [9], in test [10] and in [12] was “inactive” throughout. In test [13], the Potency entry is “inactive”. The result in test [14], in test [3], in test [4] and in [5] was inactive. Further, the Potency in test [6] was 68.6 µM (active); in [8], 68.6 µM (active); in test [11], 10.9 µM (active).

On to `CC1=C(C(=O)Nc2ccccc2)S(=O)(=O)CCO1`, for which the Potency result in test [1], in test [7], in test [9], in test [11] and in test [12] was “inactive” each time. Further, in [3], the molecule was called inactive. For the same molecule, the Potency in [8] is 61.1 µM (active).

Take `Fc1ccc(C2(Cn3cncn3)OC2c2ccccc2Cl)cc1` (stereo not given): the Potency result in [1], in test [18], in test [7], in [9], in [10] and in test [13] was “inactive” in each case. In addition, the call in test [14], in test [3], in [4] and in test [5] was inactive.

Take `CC1COC2(c3ccccc3Cl)c3cc(Cl)ccc3NC(=O)CN12` (stereo not given): the Potency result in test [1], in test [19], in test [2], in test [6], in [7] and in test [9] was “inactive” each time. Also, the Potency entry in [12] and in [13] was “inactive” each time. Also, the call in test [14] and in test [3] was inactive. Also, in [11], the Potency is 23.7 µM (active).

For `CCOC(=O)NC(=S)Nc1ccccc1NC(=S)NC(=O)OCC`, the Potency entry in [1], in [19], in test [2], in test [6], in test [7] and in test [9] was “inactive” each time. Besides, the Potency result in [10] and in test [12] was “inactive” each time. For the same molecule, the molecule was classed as inactive in test [14], in test [3] and in [5]. In test [11], the Potency was 27.3 µM (active).
